From PubChem BioAssay
The full list was thinned out, with hits kept by preference.
HT1080 IDH1KD tx: toxicity to HT-1080 IDH1 knockdown cells (counter line). HT-1080 IDH1 knockdown viability, ATP luminescence, 48 h. Potency, µM (highest dose often 46.1 µM), without a hit: at the top dose activity, negative = toxicity, most hits filed as cytotoxic. actives 2% (n = 360,000). AID 686971;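 further: potency means the concentration at half of the fitted maximal effect; 0% = DMSO wells and -100% = cell-free medium wells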
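Knockdown cells (IDH1KD HT-1080) received compounds 2 h after plating at 750 cells/well and were kept 48 h at 37 °C in 5% FBS RPMI. A CellTiter-Glo luminescence read gave % activity for curve fitting.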
IL1B secr inh: inflammasome signaling inhibition, IL-1 beta readout; AID 743279; THP-1 LPS/ATP IL-1B secretion, AlphaLISA, 16 h; hits give low values; actives 4.7% (n = 360,000); activity change, % at 57.5 µM; in the data active means activity change below about -50%; inconclusive means mostly about -30% to -49%
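Secreted IL-1B measured by AlphaLISA bead assay after 16 h compound exposure of THP-1 cells; compounds (final up to 57.5 uM) added 1 h before LPS (250 ng/mL) and ATP (1.25 mM) stimulation; lower signal means less secretion.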
HT1080NT lethal: kills 2HG-producing HT-1080-NT fibrosarcoma cells; HT-1080-NT fibrosarcoma viability, CellTiter-Glo ATP luminescence, 48 h; Potency, µM (series often up to 46.1 µM), inactives show at the top dose activity, negative = less viability, actives largely listed as cytotoxic; actives 1.6% (n = 360,000); AID 686970;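 further: NT is the 2HG producing partner of a matched IDH1 knockdown line; potency means the concentration at half of the fitted maximal effect; 0% = DMSO-treated cells and -100% = media-only wells without cells; nearly all actives have a fitted effect of over 55% in size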
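750 cells/well, RPMI + 5% FBS; 2 h settle, compound pin-transfer, 48 h at 37 degrees C. CellTiter-Glo 10 min RT, luminescence. Normalized to DMSO and media-only wells.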
DT40 TDP1 CPT: growth inhibition of DT40 Tdp1-/-;hTDP1 cells with camptothecin (screen for TDP1 inhibitors); chicken DT40 Tdp1-/-;hTDP1 cells + 20 nM CPT, ATP luminescence, 48 h; AID 686979; actives 12% (n = 420,000); Potency, µM (series often up to 46.2 µM), for inactives: top-dose activity change, negative = growth inhibition, hits mostly inhibitors; further: potency means the concentration at half of the fitted maximal effect; nearly all actives have a fitted effect of over 55% in size
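Chicken DT40 Tdp1-/- cells stably complemented with human TDP1 were seeded at 400 cells/well in medium containing 20 nM camptothecin, exposed to pin-transferred compounds, and grown at 37 °C for at least 48 hr. Viability was read as ATP luminescence.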
12-LOX inh: inhibitors of human 12S-lipoxygenase ALOX12; purified 12hLO, xylenol orange hydroperoxide absorbance; Potency, µM (doses to about 108 µM), for inactives: top-dose activity change, negative = inhibition, hits mostly inhibitors; actives 1.1% (n = 580,000); AID 1671190; further: potency means the concentration at half of the fitted maximal effect
Target sequence (P18054 whole entry, looked up): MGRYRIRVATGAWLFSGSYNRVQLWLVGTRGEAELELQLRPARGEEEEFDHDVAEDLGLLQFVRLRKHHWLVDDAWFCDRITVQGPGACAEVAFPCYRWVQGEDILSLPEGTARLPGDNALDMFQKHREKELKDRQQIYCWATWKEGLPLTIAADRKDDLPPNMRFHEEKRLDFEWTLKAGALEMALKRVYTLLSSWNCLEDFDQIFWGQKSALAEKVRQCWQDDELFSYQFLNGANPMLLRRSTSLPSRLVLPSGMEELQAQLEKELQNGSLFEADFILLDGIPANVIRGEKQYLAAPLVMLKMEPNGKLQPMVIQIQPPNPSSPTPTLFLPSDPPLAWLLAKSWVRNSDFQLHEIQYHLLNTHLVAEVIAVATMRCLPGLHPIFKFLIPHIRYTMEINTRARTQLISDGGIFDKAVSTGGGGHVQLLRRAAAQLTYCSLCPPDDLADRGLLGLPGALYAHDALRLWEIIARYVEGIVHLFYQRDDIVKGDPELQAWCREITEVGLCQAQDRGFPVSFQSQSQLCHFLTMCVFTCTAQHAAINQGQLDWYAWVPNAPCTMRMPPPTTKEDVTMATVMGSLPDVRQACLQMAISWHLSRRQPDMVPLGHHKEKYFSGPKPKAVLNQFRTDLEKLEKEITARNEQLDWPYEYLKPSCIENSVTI
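Purified human 12hLO at 150 nM in 25 mM Hepes, 0.01% Triton X-100, pH 7.0, preincubated 15 min at room temperature with compound. Reaction started with 40 uM arachidonic acid, 30 min at room temperature. Hydroperoxide measured by Fe-xylenol orange, 573/405 nm absorbance ratio.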
DT40 TDP1 no CPT: qHTS for Inhibitors of human tyrosyl-DNA phosphodiesterase 1 (TDP1): qHTS in cells in absence of CPT | Potency, µM (highest dose often 46.2 µM), without a hit: at the highest dose activity change, negative = growth inhibition, hits mostly inhibitors | DT40 Tdp1-/- hTDP1 cells, no CPT, ATP luminescence, 48 h | actives 15% (n = 420,000); further: potency means the concentration at half of the fitted maximal effect; nearly all actives have a fitted effect of over 55% in size
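No-CPT arm: Tdp1-/-;hTDP1 DT40 cells (400/well) plus compounds, incubated ≥48 hr at 37 °C. Readout CellTiter-Glo luminescence.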
The depositor's hits bear a star; [ ] = dose if it differs, or a comment. Unless noted, the call rests on the fitted dose curve; in most records, active means well fitted curve in the direction sought with a large enough effect; inconclusive means small, poorly fitted or top-dose-only effect, or another doubt; inactive means no such curve, though single readings can be large; an effect the other way counts as inactive or inconclusive. Unless noted, on the % scale 0 is the no-effect control and ±100 the full control effect.

CC(=O)Nc1ccc(NC(=O)CSc2nnc(-c3ccccc3Cl)n2Cc2ccco2)cc1 was read as 12-LOX inh 2%.
For CCOC(=O)C1C(=O)C=C(c2ccccc2)CC1c1ccc(Br)cc1 (stereo unspecified) the results were 12-LOX inh 10%.
Screening N/C(=N/OC(=O)c1ccccc1Cl)c1ncc([N+](=O)[O-])s1 returned HT1080 IDH1KD tx 18µM*, IL1B secr inh -88*, HT1080NT lethal 29µM*, DT40 TDP1 CPT 3.7µM*, 12-LOX inh inconclusive and DT40 TDP1 no CPT 8.2µM*.
For CCC(=O)N1CCN(c2ccc(NC(=O)c3cc4ccccc4o3)cc2Cl)CC1 the results were HT1080 IDH1KD tx 16µM*, IL1B secr inh -115*, HT1080NT lethal inconclusive, DT40 TDP1 CPT 9.2µM*, 12-LOX inh 0% and DT40 TDP1 no CPT 13µM*.
`NC(=O)COC(=O)c1cccc2c1-c1ccccc1C2=O` gave HT1080 IDH1KD tx 2%, IL1B secr inh -11, HT1080NT lethal 11%, DT40 TDP1 CPT 13%, 12-LOX inh -7% and DT40 TDP1 no CPT inconclusive.
Cc1ccc(NC(=O)c2cc3c(s2)CCCC3)cc1S(=O)(=O)Nc1ccccc1Cl was read as HT1080 IDH1KD tx inconclusive, IL1B secr inh 92, HT1080NT lethal -4%, DT40 TDP1 CPT 16µM*, 12-LOX inh -6% and DT40 TDP1 no CPT 23µM*.
Screening Cc1cccc(N2CCN(CCNC(=O)C3COc4ccccc4C3)CC2)c1C (stereo unspecified) returned DT40 TDP1 CPT inconclusive, 12-LOX inh -6% and DT40 TDP1 no CPT 23µM*.
Screening CC(C)c1ccc(NNC(=O)C2CCC2)cc1 returned HT1080 IDH1KD tx -2%, HT1080NT lethal -1%, DT40 TDP1 CPT 9.2µM*, 12-LOX inh inconclusive and DT40 TDP1 no CPT 16µM*.
`CCc1nc(Nc2cccc(O)c2)c2oc3ccccc3c2n1` gave HT1080 IDH1KD tx inconclusive, IL1B secr inh inconclusive, HT1080NT lethal inconclusive, DT40 TDP1 CPT inconclusive and DT40 TDP1 no CPT 26µM*.
CC1CCC(NC(=O)C(=O)Nc2cccc(Cl)c2Cl)CC1 (stereo unspecified) was read as 12-LOX inh -5%.
For Cc1ccc(OCC(=O)O/N=C(\N)Cc2ccc(Cl)cc2)cc1 the results were HT1080 IDH1KD tx -10%, IL1B secr inh 0, HT1080NT lethal 9%, DT40 TDP1 CPT 6.5µM*, 12-LOX inh 9% and DT40 TDP1 no CPT 4.6µM*.
For C/C=C(/C)C(=O)O[C@@H]1c2cc3c(c(OC)c2-c2c(cc(OC)c(OC)c2OC)[C@@H](OC(C)=O)[C@@H](C)[C@H]1C)OCO3 the results were HT1080 IDH1KD tx 11%, IL1B secr inh 1, HT1080NT lethal 2%, DT40 TDP1 CPT 18µM* and DT40 TDP1 no CPT 16µM*.
Cc1ccc2c(=O)cc(C(=O)N(Cc3ccccc3)Cc3ccco3)oc2c1C was read as 12-LOX inh 35µM*.
COc1ccc(NC(=O)C2Cc3cccc(OC)c3O/C2=N\O)cc1 (stereo unspecified) was read as HT1080 IDH1KD tx 0%, IL1B secr inh 28, HT1080NT lethal 0%, DT40 TDP1 CPT inconclusive, 12-LOX inh 6% and DT40 TDP1 no CPT inconclusive.
COc1cc(OC)cc(C(=O)NCc2n[nH]c(=O)c3ccccc23)c1 was read as 12-LOX inh 24%.
`CCOC(=O)c1ccc(-c2ccc(/C=C(\C#N)C(=O)NCc3cccs3)o2)cc1` gave HT1080 IDH1KD tx -2%, IL1B secr inh 10, HT1080NT lethal -1%, DT40 TDP1 CPT 23µM*, 12-LOX inh 13% and DT40 TDP1 no CPT 18µM*.
COc1cc(/C=N/NC(=O)/C(=C\c2ccc([N+](=O)[O-])cc2)NC(=O)c2ccccc2)cc(OC)c1O was read as HT1080 IDH1KD tx -13%, IL1B secr inh 1, HT1080NT lethal -4%, DT40 TDP1 CPT -30%, 12-LOX inh inconclusive and DT40 TDP1 no CPT inconclusive.
For S=C(NCCC(c1ccccc1)c1ccccc1)Nc1ccc(Cl)cc1 the results were HT1080 IDH1KD tx inconclusive, IL1B secr inh -92*, HT1080NT lethal inconclusive, DT40 TDP1 CPT inconclusive, 12-LOX inh inconclusive and DT40 TDP1 no CPT inconclusive.
`Cc1ccc(-c2nn(-c3ccc(F)cc3)cc2C(=O)NCCCN2CCCC2=O)cc1` gave HT1080 IDH1KD tx -2%, IL1B secr inh 16, HT1080NT lethal -1%, DT40 TDP1 CPT 0.21µM*, 12-LOX inh 0% and DT40 TDP1 no CPT -81%.
Screening CC(=O)N1CCc2cc(S(=O)(=O)N3CCc4ccccc4C3)ccc21 returned HT1080 IDH1KD tx -21%, IL1B secr inh 27, HT1080NT lethal -24%, DT40 TDP1 CPT inconclusive, 12-LOX inh -12% and DT40 TDP1 no CPT inconclusive.
`Cc1cccc(NC(=S)NC2CCCC2)n1` gave HT1080 IDH1KD tx -16%, IL1B secr inh 16, HT1080NT lethal -8%, DT40 TDP1 CPT inconclusive, 12-LOX inh 45µM* and DT40 TDP1 no CPT inconclusive.
For C[C@@H](CN(C)C)CN1c2ccccc2Sc2ccccc21 the results were DT40 TDP1 CPT inconclusive, 12-LOX inh -25%[22.9 µM] and DT40 TDP1 no CPT inconclusive.
Screening O=C(Nc1ccc2nc(SCC(=O)N3CCOCC3)sc2c1)c1cccc(Cl)c1 returned DT40 TDP1 CPT 15µM*, 12-LOX inh -32% and DT40 TDP1 no CPT 18µM*.
For Cc1oc(-c2cccs2)nc1CN1CCN(CC(C)C)C(CCO)C1 (stereo unspecified) the results were HT1080 IDH1KD tx 3%, IL1B secr inh 16, HT1080NT lethal -3%, DT40 TDP1 CPT inconclusive, 12-LOX inh 1% and DT40 TDP1 no CPT inconclusive.
`Fc1ccccc1-c1noc(-c2nc(Cc3ccccc3)no2)n1` gave 12-LOX inh 49%.
For CCc1ccccc1-n1c(SCC(=O)NC(C)c2cc3ccccc3o2)nnc1N1CCOCC1 (stereo unspecified) the results were 12-LOX inh -4%.
Screening CCCCNC(=O)c1cc2n(n1)CCCN(Cc1ccc(C)cc1)C2=O returned DT40 TDP1 CPT inconclusive, 12-LOX inh -16% and DT40 TDP1 no CPT inconclusive.
